# Assay results from PubChem BioAssay (NCI).
# Compounds without any hit were thinned out: in the full panel of roughly 83,000, 20% have a hit.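 Cells were grown in 96-well plates and exposed to the test compound at a single concentration for 48 hours; results are reported as percent growth, with values below 10 considered active.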 Values without a mark were called inactive. Activity calls are given as the source filed them.
# Legend:
# Assay in all cases: NCI-60 one-dose screen, 48 h (100 = growth as untreated, 0 = no growth, -100 = all killed)
# Conditions in all cases: 10 µM unless noted
# SK-MEL-2 melanoma = tested on: SK-MEL-2 melanoma
# EKVX NSCLC = tested on: EKVX NSCLC
# SN12C renal = tested on: SN12C renal
# UO-31 renal = tested on: UO-31 renal
# TK-10 renal = tested on: TK-10 renal
# A498 renal = tested on: A498 renal
# CCRF-CEM leukemia = tested on: CCRF-CEM leukemia
# MOLT-4 leukemia = tested on: MOLT-4 leukemia
# SR leukemia = tested on: SR leukemia
# RPMI-8226 leukemia = tested on: RPMI-8226 leukemia
# OVCAR-8 ovarian = tested on: OVCAR-8 ovarian
# OVCAR-5 ovarian = tested on: OVCAR-5 ovarian
# OVCAR-4 ovarian = tested on: OVCAR-4 ovarian
# SK-OV-3 ovarian = tested on: SK-OV-3 ovarian
# IGROV1 ovarian = tested on: IGROV1 ovarian
# OVCAR-3 ovarian = tested on: OVCAR-3 ovarian
# HS 578T breast = tested on: HS 578T breast
# NCI/ADR-RES ovarian = tested on: NCI/ADR-RES ovarian
# ACHN renal = tested on: ACHN renal
# CAKI-1 renal = tested on: CAKI-1 renal
SMILES,growth (SK-MEL-2 melanoma),growth (EKVX NSCLC),growth (SN12C renal),growth (UO-31 renal),growth (TK-10 renal),growth (A498 renal),growth (CCRF-CEM leukemia),growth (MOLT-4 leukemia),growth (SR leukemia),growth (RPMI-8226 leukemia),growth (OVCAR-8 ovarian),growth (OVCAR-5 ovarian),growth (OVCAR-4 ovarian),growth (SK-OV-3 ovarian),growth (IGROV1 ovarian),growth (OVCAR-3 ovarian),growth (HS 578T breast),growth (NCI/ADR-RES ovarian),growth (ACHN renal),growth (CAKI-1 renal)
OC(CBr)c1ccnc2ccccc12 (centres undefined),93.3%,103%,99.6%,83.4%,89.4%,102%,76.8%,93.8%,98.7%,87.4%,98.2%,106%,110%,105%,102%,106%,99.6%,101%,–,–
Cc1cc(-c2noc(C(F)(F)F)n2)ccc1N1CCN(c2cc(C(=O)N(C)C)no2)CC1,73%,49.5%,83%,62.7%,–,–,65.3%,71.5%,52.9%,–,68.1%,102%,64.9%,–,92.1%,83.9%,89.1%,69.5%,63.9%,67.7%
CCN(CC)CCCC(C)NCc1ccccc1 (centres undefined),80.9%,102%,102%,83.5%,83.6%,105%,120%,110%,111%,107%,93.7%,97.6%,105%,118%,95.6%,104%,115%,106%,–,–
O=S(=O)(Cc1ccccc1)c1nc2ccccc2s1,57.7%,99.3%,35.5%,49.9%,98%,111%,15.4%,14.1%,17%,20.4%,88.8%,102%,63.7%,101%,61.1%,79.2%,96.2%,96.5%,–,–
CCN1CCN(c2ccc(Nc3cc(-c4cccnc4Nc4c(Cl)c(OC)cc(OC)c4Cl)ncn3)cc2)CC1,74.9%,87.4%,56.6%,52.8%,–,–,31.6%,9.51% (active),–,64.1%,69.2%,92.4%,48.8%,72.7%,57.4%,88.9%,51.8%,75.8%,42.6%,48.5%
CCCCN(Cc1ccc(C(=O)NO)cc1)C(=O)Nc1ccc(OCCCCCCCCCn2cc(CCCCC(=O)N[C@H](C(=O)N3C[C@H](O)C[C@H]3C(=O)NCc3ccc(-c4scnc4C)cc3)C(C)(C)C)nn2)cc1,90.6%,72.1%,31%,70.8%,–,66.5%,13%,14.5%,12.9%,–,50.3%,96.8%,49.3%,53.9%,16.8%,3.45% (active),40.8%,97.3%,105%,61.7%
Nc1ccc(S(=O)(=O)Nc2ccsc2-c2nc(-c3ccccc3)no2)cc1,32.3%,73%,84.8%,71.3%,–,61.2%,53.2%,36.5%,–,65.8%,59.7%,87.5%,81.9%,62.3%,64.7%,36.8%,56.4%,54.6%,87.8%,53.8%
Cl.Fc1c[c-]c(-c2ccccn2)c(F)c1.[Pt].c1ccc(P(c2ccccc2)C([PH+](c2ccccc2)c2ccccc2)[PH+](c2ccccc2)c2ccccc2)cc1,7.06% (active),20.8%,11.2%,-5.69% (active),–,–,17.3%,13.2%,23.3%,–,16.3%,22%,17.2%,–,19.1%,11%,12%,84.2%,17.5%,-1.81% (active)
c1ccc([P+](CCCc2n(Cc3ccc4ccccc4c3)c3ccccc3[n+]2Cc2ccc3ccccc3c2)(c2ccccc2)c2ccccc2)cc1,100%,59.4%,55%,61.2%,–,67.2%,43.2%,57.6%,30.8%,6.9% (active),70.2%,60.1%,74.4%,84.5%,20.8%,75.8%,68.6%,83.7%,81.4%,79.9%
Clc1ccc(/C=C/c2nc(Nc3ccc(Cl)cc3)c3ccccc3n2)cc1,106%,90.5%,103%,70%,–,94.9%,102%,98.2%,104%,–,102%,106%,112%,96.6%,78.2%,106%,103%,103%,105%,90.1%
Cc1ccc(Nc2ccc(Nc3ccc(C)cc3S(=O)(=O)O)c3c2C(=O)c2ccccc2C3=O)c(S(=O)(=O)O)c1,101%,91.5%,98.5%,78.4%,98.3%,119%,95.6%,116%,108%,87.8%,97.6%,106%,102%,111%,114%,95.5%,88.7%,102%,–,–
O=c1[nH]nc(-c2ccc(Cl)cc2)cc1Cc1ccccc1,101%,86%,103%,61.7%,–,110%,81.6%,79.6%,62.5%,41.1%,83%,94.1%,95.1%,99.1%,40.9%,104%,103%,98.4%,92.7%,–
CCC(C)NCc1ccccc1 (centres undefined),92.6%,103%,100%,88%,96.9%,88.8%,83.4%,93.5%,104%,95.7%,102%,114%,109%,101%,109%,104%,105%,98.1%,–,–
O=C(/C=C/C12c3ccccc3C(c3ccccc31)C1C(=O)N(c3ccccc3)C(=O)C12)c1ccc(Cl)cc1 (centres undefined),22.3%,22.9%,19.9%,-37.1% (active),–,–,13%,11.9%,16.9%,4.68% (active),30.7%,8.5% (active),17.6%,–,10.4%,-53.9% (active),14.1%,18.1%,-36.2% (active),54.2%
COc1cc2c(cc1OC)-c1ccc3cc4c(cc3c1N(CCCn1ccnc1)C2)OCO4,37.7%,98.2%,18.1%,80.8%,91.3%,85.2%,1.56% (active),2.11% (active),7.86% (active),0.821% (active),44.7%,103%,67.9%,–,38.3%,33.5%,91.5%,94.4%,–,–
NS(=O)(=O)c1cn(-c2ncnc3nc[nH]c23)ccc1=O,95.4%,97.8%,92.4%,78.2%,94.5%,89.1%,94.1%,99.5%,132%,74.7%,107%,93.1%,95.1%,82.2%,97.2%,103%,102%,105%,–,–
CCCCCOC(=O)c1ccc(NC(=O)CNCC(C)C)cc1,103%,90.8%,94%,66.5%,98.5%,–,74.3%,86.5%,82.2%,73.1%,96.1%,98.9%,101%,95.4%,93.4%,101%,96.9%,101%,–,–
